The nature of test [1]: anti-His antibody binders, primary screen, artefact control for SMM control protein annotation, biochemical, small-molecule microarray, 635 nm fluorescence (AID 1128).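 Note: score merges feature fluorescence with signal-to-noise for each printed compound spot.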 The settings on record: anti-His Alexa647 antibody binding, higher = more signal.
Test [2] relates to Human papillomavirus type 1a E7 protein (residues 1-88). The test can be described thus: HPV1a E7 small-molecule binders, primary screen, biochemical, small-molecule microarray, residues 1-88, 635 nm (AID 1129). As to conditions: small-molecule microarray binding, fluorescence 635 nm; higher = more signal.
For test [3], the target named is Focal adhesion kinase 1 (Homo sapiens) (UniProt Q05397). The test can be described thus: small-molecule microarray binders of FAK, primary screen, biochemical, 635/667 nm fluorescence, BSA, DTT (AID 1130).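 Note: composite of spot emission at 667 nm and signal to noise over triplicate slides.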 The settings on record: PTK2 binding, 635 nm fluorescence, higher = more signal.
Chain of Focal adhesion kinase 1 (Homo sapiens) (Q05397 whole entry, looked up): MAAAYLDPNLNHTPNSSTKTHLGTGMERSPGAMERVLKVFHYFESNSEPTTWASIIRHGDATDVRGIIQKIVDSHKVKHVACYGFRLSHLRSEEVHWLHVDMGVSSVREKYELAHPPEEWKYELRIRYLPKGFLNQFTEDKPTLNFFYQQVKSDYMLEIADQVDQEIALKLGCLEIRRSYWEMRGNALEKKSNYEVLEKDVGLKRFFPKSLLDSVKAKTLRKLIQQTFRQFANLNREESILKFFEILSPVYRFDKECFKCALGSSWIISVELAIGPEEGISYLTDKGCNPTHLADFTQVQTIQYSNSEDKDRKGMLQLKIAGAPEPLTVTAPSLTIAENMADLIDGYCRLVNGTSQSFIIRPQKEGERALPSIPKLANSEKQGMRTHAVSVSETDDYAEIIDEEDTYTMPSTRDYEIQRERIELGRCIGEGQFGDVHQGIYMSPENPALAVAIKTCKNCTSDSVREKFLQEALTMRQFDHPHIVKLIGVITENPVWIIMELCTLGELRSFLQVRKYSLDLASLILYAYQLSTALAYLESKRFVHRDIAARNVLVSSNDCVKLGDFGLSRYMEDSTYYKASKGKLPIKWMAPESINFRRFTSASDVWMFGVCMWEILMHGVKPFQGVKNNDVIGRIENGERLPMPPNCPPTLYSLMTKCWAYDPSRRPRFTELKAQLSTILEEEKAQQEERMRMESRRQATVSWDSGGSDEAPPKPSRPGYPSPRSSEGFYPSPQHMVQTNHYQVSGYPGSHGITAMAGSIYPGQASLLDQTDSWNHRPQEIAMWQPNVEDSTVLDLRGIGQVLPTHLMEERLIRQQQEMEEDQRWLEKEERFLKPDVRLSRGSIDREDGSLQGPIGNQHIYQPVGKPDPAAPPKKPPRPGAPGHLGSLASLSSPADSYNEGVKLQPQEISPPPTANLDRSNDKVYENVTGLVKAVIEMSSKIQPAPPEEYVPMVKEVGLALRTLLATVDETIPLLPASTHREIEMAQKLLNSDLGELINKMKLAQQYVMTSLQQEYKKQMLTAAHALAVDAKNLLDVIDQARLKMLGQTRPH
Test [4] deals with Fibrinogen (Alexa647-labelled). Kind of test: fibrinogen binders on compound microarrays, profiling panel, artefact control for SMM control-protein annotation, biochemical, small-molecule microarray, 635/667 nm fluorescence (AID 1131).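 Note: z-score merges 667 nm fluorescence with per-spot signal-to-noise over triplicate slides.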 The settings on record: fibrinogen-A647 binding fluorescence, higher = more signal.
The target in test [5] is Follistatin (Homo sapiens) (UniProt P19883). Kind of test: follistatin binders on small-molecule microarrays, primary screen, biochemical, small-molecule microarray, 635/667 nm fluorescence (AID 1132). The settings on record: FST binding, 635 nm fluorescence, higher = more signal.
Chain of Follistatin (Homo sapiens) (P19883 whole entry, looked up): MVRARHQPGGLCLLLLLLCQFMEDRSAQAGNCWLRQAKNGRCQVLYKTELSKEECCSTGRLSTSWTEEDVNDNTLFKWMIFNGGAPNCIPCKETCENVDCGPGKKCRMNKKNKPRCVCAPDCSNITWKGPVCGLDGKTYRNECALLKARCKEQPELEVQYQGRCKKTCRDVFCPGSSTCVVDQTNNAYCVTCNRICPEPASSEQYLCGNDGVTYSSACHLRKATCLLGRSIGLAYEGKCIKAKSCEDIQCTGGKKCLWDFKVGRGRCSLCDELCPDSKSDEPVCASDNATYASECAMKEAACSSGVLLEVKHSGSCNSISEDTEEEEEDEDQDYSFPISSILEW
In test [6] the target is Fibroblast growth factor 2 (Homo sapiens) (UniProt P09038). The test can be described thus: FGF2 binders on small-molecule microarrays, primary screen, biochemical, small-molecule microarray, 635/667 nm fluorescence (AID 1133). The settings on record: small-molecule microarray binding, FGF2, fluorescence 635/667; higher = more signal.
Chain of Fibroblast growth factor 2 (Homo sapiens) (P09038 whole entry, looked up): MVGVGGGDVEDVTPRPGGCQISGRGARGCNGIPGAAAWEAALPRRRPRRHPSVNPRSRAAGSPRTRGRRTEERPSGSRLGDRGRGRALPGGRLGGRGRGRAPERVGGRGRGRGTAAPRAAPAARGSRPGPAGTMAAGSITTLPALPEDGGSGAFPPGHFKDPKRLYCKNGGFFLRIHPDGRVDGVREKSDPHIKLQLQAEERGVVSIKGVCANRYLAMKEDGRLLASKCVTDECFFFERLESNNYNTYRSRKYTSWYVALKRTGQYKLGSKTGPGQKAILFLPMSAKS
The nature of test [7]: mitochondrial membrane potential change in A549 cells, profiling panel, cell-based, JC-1 fluorescence, basal, 24 h, 100 nL (AID 1138).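 Note: A549 lung adenocarcinoma cells under basal conditions with no added stimulus; test concentration not given here.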 The settings on record: higher = more signal.
The test system of a further test is Lefty1. Kind of test: Lefty1 binders on small-molecule microarrays, primary screen, biochemical, small-molecule microarray, 635/667 nm fluorescence (AID 1139). The settings on record: small-molecule microarray binding, fluorescence 635/667; higher = more signal.
Test [8] relates to wheat germ agglutinin (Triticum aestivum), Alexa647-labelled. Kind of test: wheat germ agglutinin binders on compound microarrays, profiling panel, artefact control for SMM control-protein annotation, biochemical, small-molecule microarray, 635/667 nm fluorescence (AID 1140).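 Note: score merges 667 nm feature emission with signal to noise over triplicate slides.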 As to conditions: WGA-A647 binding, 635 nm fluorescence, higher = more signal.
The target in test [9] is Luciferin 4-monooxygenase (Photinus pyralis) (UniProt P08659). Kind of test: firefly luciferase enzyme inhibitors, primary screen, biochemical, luminescence, purified enzyme, 2006 set (AID 1141).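 Note: cell-free assay with purified firefly luciferase at 100 ng per well in PBS; test concentration not given here.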 The settings on record: SteadyGlo luminescence, 30 min, higher = more signal, called active from +8 up or from −8 down.
Chain of Luciferin 4-monooxygenase (Photinus pyralis) (P08659 whole entry, looked up): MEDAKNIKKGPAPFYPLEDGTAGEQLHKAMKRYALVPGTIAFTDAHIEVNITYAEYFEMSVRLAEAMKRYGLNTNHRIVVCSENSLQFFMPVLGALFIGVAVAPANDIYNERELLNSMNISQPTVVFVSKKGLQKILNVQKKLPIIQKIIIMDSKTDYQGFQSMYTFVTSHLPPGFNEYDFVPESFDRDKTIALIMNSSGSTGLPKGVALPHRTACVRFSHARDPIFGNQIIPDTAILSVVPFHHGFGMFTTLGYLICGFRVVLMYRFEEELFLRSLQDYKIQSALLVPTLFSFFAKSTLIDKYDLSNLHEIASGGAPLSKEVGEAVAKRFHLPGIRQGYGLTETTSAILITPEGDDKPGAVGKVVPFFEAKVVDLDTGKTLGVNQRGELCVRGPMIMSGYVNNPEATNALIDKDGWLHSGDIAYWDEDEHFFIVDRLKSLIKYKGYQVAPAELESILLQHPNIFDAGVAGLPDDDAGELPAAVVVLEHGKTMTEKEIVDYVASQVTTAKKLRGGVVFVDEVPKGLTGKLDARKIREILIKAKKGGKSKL
Test [10] has as its system Wnt5a (protein binding on small-molecule microarray). Kind of test: Wnt5a binders on small-molecule microarray, primary screen, biophysical, 635/667 nm fluorescence (AID 1142).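 Note: fluorescence read at 667 nm with signal to noise per printed feature.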 The settings on record: 635 nm fluorescence, higher = more signal.
Test [11] in a line: cell viability in Huh7 cells, primary screen, cytotoxicity control for HCV replication inhibitor project, CellTiter-Glo luminescence, basal, 48 h (AID 1143).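 Note: Huh7 hepatoma cells carrying a hepatitis C replication reporter with no stimulus; test concentration not given here.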 As to conditions: Huh7 HCV replicon, higher = more signal, called active from +8 up or from −8 down.
Test [12] is described as follows: P. aeruginosa biofilm formation inhibitors, primary screen, PAO1 strain, BacTiter-Glo luminescence, LB-PBS (AID 1144). The settings on record: 12 h, higher = more signal.
Test [13] can be described thus: CREB reporter modulators without forskolin, primary screen, cell-based, PC12, CRE-LacZ reporter, unstimulated (AID 1145). The settings on record: no forskolin, luminescence, 4.5 h, higher = more signal, called active from +8 up or from −8 down.
A short description of test [14]: CREB reporter modulators under forskolin, primary screen, cell-based, PC12, CRE-LacZ reporter, forskolin-stimulated (AID 1146).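 Note: PC12 cells with 6xCRE LacZ reporter stimulated by forskolin 10 µM; beta-galactosidase reporter signal reflecting CREB driven transcription.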 As to conditions: luminescence, 4.5 h, higher = more signal, called active from +8 up or from −8 down.
Test [15] addresses Streptavidin (Streptomyces avidinii) (UniProt P22629). The test can be described thus: streptavidin binders on small-molecule microarray, primary screen, artefact control for SMM compound annotation, biophysical, 635/667 nm fluorescence (AID 1147).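 Note: signal reflects streptavidin binding to arrayed compounds as a control protein.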 The settings on record: streptavidin binding, higher = more signal.
The nature of test [16]: small-molecule binders of probe aInhba, primary screen, biochemical, small-molecule microarray, 635/667 nm fluorescence (AID 1148).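 Note: score merges 667nm spot fluorescence with signal-to-noise for antibody binding to printed compounds.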 The settings on record: higher = more signal.
In test [17] the target is Torsin-1A (Homo sapiens) (UniProt O14656). Kind of test: torsin A binders from cell lysate, primary screen, small-molecule microarray, wild-type, 635/667 nm (AID 1149). The settings on record: COS7 hTOR1A-WT lysate, 635 nm fluorescence, higher = more signal.
Chain of Torsin-1A (Homo sapiens) (O14656 whole entry, looked up): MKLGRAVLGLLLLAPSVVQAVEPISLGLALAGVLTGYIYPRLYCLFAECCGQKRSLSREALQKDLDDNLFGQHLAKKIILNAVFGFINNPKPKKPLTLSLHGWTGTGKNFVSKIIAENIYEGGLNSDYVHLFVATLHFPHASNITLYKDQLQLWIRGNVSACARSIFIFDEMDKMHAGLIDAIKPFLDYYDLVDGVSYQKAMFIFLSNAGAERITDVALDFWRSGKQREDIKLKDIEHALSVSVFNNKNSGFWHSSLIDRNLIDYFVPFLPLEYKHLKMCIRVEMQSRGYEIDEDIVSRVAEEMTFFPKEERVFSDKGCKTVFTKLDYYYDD
Test [18] shares this target. Kind of test: small-molecule binders of mutant TOR1A in lysate, primary screen, cell lysate, small-molecule microarray, COS7 lysate, 635/667 nm fluorescence (AID 1150).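 Note: score pools 667 nm emission and signal to noise measuring lysate protein binding.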 As to conditions: COS7 hTOR1A mutant lysate, 635 nm fluorescence, higher = more signal.
The subject of test [19] is Sonic hedgehog protein (Shh). Kind of test: small-molecule binders of Shh protein, primary screen, biochemical, small-molecule microarray, 635/667 nm fluorescence (AID 1151).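 Note: Shh protein binding to compounds spotted on small-molecule microarray slides; score combines spot fluorescence intensity with signal-to-noise across triplicate slides.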 As to conditions: small-molecule microarray binding, 635 nm fluorescence; higher = more signal.

Among the data in PubChem BioAssay are composite z-score and z-score values, retold here.

Each structure is given as a SMILES string. The source made the active and inactive calls. Unless noted, the rule behind the calls is not given here.

Chain of Streptavidin (Streptomyces avidinii) (P22629 whole entry, looked up): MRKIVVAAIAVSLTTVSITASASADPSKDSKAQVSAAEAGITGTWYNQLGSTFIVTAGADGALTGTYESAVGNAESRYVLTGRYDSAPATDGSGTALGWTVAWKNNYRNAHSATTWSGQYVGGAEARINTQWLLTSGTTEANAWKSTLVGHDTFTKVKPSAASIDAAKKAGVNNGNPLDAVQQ

`O=C1OCCC/C=C\[C@H]2OC34C=CCN(c5ccc6ccccc6c5)C(=O)[C@H]3N(CCCCCO)C(=O)[C@@H]4C12` (stereo not given in full): the composite z-score was -0.268 in [1]; -1.62 in [2]; -0.24 in test [3]; -0.582 in test [4]; -0.472 in test [5]; -1.06 in test [6]. Also, the composite z-score in the test with Lefty1 is -0.343; in test [8], -0.753; in [10], -0.591; in test [15] it was -0.773; in test [16] it was -0.209; with Torsin-1A (Homo sapiens) [17], -2.04. Further, the values for the composite z-score (in the test with Torsin-1A (Homo sapiens) [18]; in [19]) were -1.51 and -0.0295, respectively. For the same compound, the z-score in test [7] is -0.168; in test [9], 0.118 (inactive); in test [11], 0.123 (inactive); in [12], 2.33 (inactive); in test [13], 0.601 (inactive); in [14] it was 0.106 (inactive).
For the compound `COc1cc(CO)cc(I)c1O[C@H]1C=C(C(=O)NCCO)C[C@@H](NC[C@@H]2CCCO2)[C@@H]1O`, the composite z-score is 0.296 in test [1]; 0.63 in [2]; 0.106 in [3]; 0.346 in test [4]; 0.323 in test [5]; 0.599 in test [6]. The composite z-score was 0.831 with Lefty1; 0.483 in test [8]; -0.11 in test [10]; -0.442 in [15]; -0.135 in test [16]; 0.761 with Torsin-1A (Homo sapiens) [17]. Also, the composite z-score in the test with Torsin-1A (Homo sapiens) [18] was 0.127; in test [19], 1.07. Besides, the z-score in [7] was 0.452; in test [9], 0.758 (inactive); in [11], 0.102 (inactive); in [12], -0.69 (inactive); in test [13], 1.77 (inactive); in test [14], -0.809 (inactive).
As to `O=C1O[C@@H](c2ccccc2)[C@@H](c2ccccc2)N2[C@@H](c3ccccc3OCCO)[C@]3(C(=O)Nc4ccc(C#CC5(O)CCCCCC5)cc43)[C@@H](C(=O)N3CCN(c4ncccn4)CC3)[C@H]12`, the composite z-score in test [1] turned out to be 1.25; in [2], 1.2; in test [3], 0.564; in test [4], 0.885; in [5], 1.03; in [6], 1.15. Further, the composite z-score with Lefty1 is 0.62; in [8] it was 0.742; in [10] it was 0.133; in [15] it was 0.077; in [16], 0.0074; with Torsin-1A (Homo sapiens) [17], 0.987. In addition, the composite z-score is 0.808 in the test with Torsin-1A (Homo sapiens) [18] and 1.11 in test [19]. Further, the z-score in [7] was -0.758; in [9], -1.39 (inactive); in test [11], -2.72 (inactive); in test [12], 0.703 (inactive); in test [13], 0.209 (inactive); in test [14] it was 2.96 (inactive).
As to `CC(C)C(=C=CC[C@H](O)c1ccc(CO)o1)CCO`, the composite z-score was 0.748 in test [1]; 0.679 in [2]; 0.217 in test [3]; 0.0411 in test [4]; 1.01 in test [5]; 0.489 in test [6]. Moreover, the composite z-score is 1.37 in the test with Lefty1; 0.383 in [8]; -0.0164 in [10]; 0.0515 in test [15]; -0.0963 in [16]; 0.385 with Torsin-1A (Homo sapiens) [17]. Besides, the composite z-score with Torsin-1A (Homo sapiens) [18] was 0.291; in [19], 1.71. The z-score in test [7] was -0.589; in [9], -0.751 (inactive); in test [11], 0.243 (inactive); in test [12], -0.0587 (inactive); in test [13], 1.87 (inactive); in test [14], 1.33 (inactive).
On to `Cc1ccc(C2C3C(=O)CC4C(=O)N(c5ccccc5)C(=O)C4C3CN2S(=O)(=O)c2ccc(C)cc2)cc1` (stereo not given), for which the composite z-score is 1.16 in test [1]; 1.24 in test [2]; -0.177 in test [3]; 0.403 in [4]; 0.24 in [5]; 0.294 in test [6]. For the same compound, the composite z-score in the test with Lefty1 amounted to 0.0507; in [8], 0.912; in test [10], 0.731; in test [15] it was 0.525; in [16], 0.255; with Torsin-1A (Homo sapiens) [17] it was 0.0484. The composite z-score in the test with Torsin-1A (Homo sapiens) [18] is 0.392; in test [19], 0.205. Further, the z-score in test [7] was -0.112; in test [9] it was 0.732 (inactive); in [11], -0.966 (inactive); in [12] it was 0.538 (inactive); in test [13], -0.826 (inactive); in test [14], -0.743 (inactive).
